Assay results published in PubChem BioAssay (EPA / NIEHS).
Records with an inconclusive call do not appear. Activity calls are given as the source filed them. The calls were made as follows, unless noted: active = hit-call score of the fitted dose curve at least 0.9, where 1 is the maximum; inconclusive = response in the unintended direction; inactive = score below 0.9.

Tests used:
[1] = read-out: Cytochrome P450 2B6 (Homo sapiens) (UniProt P20813); assay: CLD_CYP2B6_48hr: CellzDirect (CLD) Gene Expression Assay for xenobiotic metabolism (CYP2B6) at 48 hours (AID 2283699);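 also: actives raise transcript level above DMSO so potency reflects induction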
In short: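 Primary human hepatocytes dosed daily for two days over multiple concentrations, 0.2% DMSO vehicle; CYP2B6 mRNA quantified at 48 h by qNPA chemiluminescence. Induction fitted as gain of signal versus DMSO; cytotoxicity annotated by morphology.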

[2] = read-out: Cytochrome P450 2C19 (Homo sapiens) (UniProt P33261); assay: CLD_CYP2C19_48hr: CellzDirect (CLD) Gene Expression Assay for xenobiotic metabolism (CYP2C19) at 48 hours (AID 2283700);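 also: fitted upward so actives raise CYP2C19 mRNA above the 0.2% DMSO vehicle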
In short: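 Primary human hepatocytes (two donor preparations) dosed daily for two days, harvested at 48 h; CYP2C19 mRNA induction measured by qNPA chemiluminescence. Gain-of-signal fitted relative to 0.2% DMSO vehicle as baseline.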

[3] = read-out: xenobiotic metabolism (CYP2C9), CYP2C9 (gene 1559); assay: CLD_CYP2C9_48hr: CellzDirect (CLD) Gene Expression Assay for xenobiotic metabolism (CYP1A2) at 48 hours (AID 2283701; active = hit-call score of the fitted dose curve at least 0.9, where 1 is the maximum; inactive = score below 0.9)
In short: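 Primary human hepatocytes (two donor preparations) dosed daily for two days with test chemicals, 0.2% DMSO vehicle; harvested at 48 h. mRNA induction quantified by qNPA chemiluminescence, fitted for gain of signal against DMSO baseline; cytotoxicity annotated from phase-contrast morphology.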

[4] = CLD_ACTIN_48hr: CellzDirect (CLD) Gene Expression Assay for Baseline Control (Actin) at 48 hours (AID 2283702)
In short: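 Primary human hepatocytes (two donor preparations) dosed daily for two days with ToxCast chemicals at multiple concentrations versus 0.2% DMSO vehicle; harvested at 48 h. Actin mRNA measured as a background control by quantitative nuclease protection assay with chemiluminescence.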

[5] = read-out: xenobiotic metabolism (CYP1A2), CYP1A2 (gene 1544); assay: CLD_CYP1A2_48hr: CellzDirect (CLD) Gene Expression Assay for xenobiotic metabolism (CYP1A2) at 48 hours (AID 2283703)
In short: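 Primary human hepatocytes from two donor preparations were dosed daily for two days at multiple concentrations in 0.2% DMSO vehicle. CYP1A2 mRNA was measured at 48 hours by chemiluminescent quantitative nuclease protection assay, with gain of signal fitted versus DMSO and cytotoxicity annotated from morphology.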

[6] = read-out: organic anion transporter (SLCO1B1), SLCO1B1 (gene 10599); assay: CLD_SLCO1B1_48hr: CellzDirect (CLD) Gene Expression Assay for organic anion transporter (SLCO1B1) at 48 hours (AID 2283707)
In short: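 Primary human hepatocytes from two donor preparations dosed daily for two days with multiple concentrations, 0.2% DMSO vehicle. SLCO1B1 mRNA at 48 h by quantitative nuclease protection assay, chemiluminescence; gain-of-signal fitted versus DMSO.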

[7] = read-out: sulfotransferase (SULT2A), SULT2A1 (gene 6822); assay: CLD_SULT2A_48hr: CellzDirect (CLD) Gene Expression Assay for sulfotransferase (SULT2A) at 48 hours (AID 2283710);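 also: hits raise SULT2A1 transcript above the 0.2% DMSO vehicle baseline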
In short: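 Primary human hepatocytes (two donor preparations) dosed daily for two days with chemicals at multiple concentrations, vehicle 0.2% DMSO; SULT2A1 mRNA induction at 48 h by quantitative nuclease protection assay, chemiluminescent read-out, fitted for gain of signal versus DMSO.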

[8] = STM_H9_CystineISnorm_perc: Stemina devTOX quickPredict H9 human embryonic stem cell (hESC)-based Assay for Cystine (CYSS) Metabolite Biomarker, Normalized (AID 2283713; active = hit-call score of the fitted dose curve at least 0.9, where 1 is the maximum; inactive = score below 0.9)
In short: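 H9 hESC, pluripotent; compound 72h, re-dosed q24h with medium change. Last-24h medium → 40% acetonitrile deproteinization → UPLC-HRMS. CYSS area / C13-CYSS standard, then % of 0.1% DMSO median.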

[9] = Tanguay_ZF_120hpf_ActivityScore_legacy: (Legacy) Oregon State University Tanguay Lab 120 Hour Post-fertilization zebrafish Assay Score for Activity (AID 2283742)
In short: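 Dechorionated Tropical 5D embryos, one per well from 6 hpf, statically exposed to 120 hpf at 28 °C in 0.64% DMSO. Mortality and malformations scored binary by brightfield microscopy; activity score combines 18 endpoints, fitted positively versus DMSO.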

[10] = read-out: xenobiotic metabolism (CYP1A1), CYP1A1 (gene 1543); assay: CLD_CYP1A1_48hr: CellzDirect (CLD) Gene Expression Assay for xenobiotic metabolism (CYP1A1) at 48 hours (AID 2283705)
In short: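 Primary human hepatocytes from two donors dosed daily for two days at multiple concentrations, 0.2% DMSO vehicle; CYP1A1 mRNA induction at 48 h by qNPA chemiluminescence. Cytotoxicity noted by phase-contrast morphology.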

[11] = STM_H9_OrnCyssISnorm_ratio: Stemina devTOX quickPredict H9 human embryonic stem cell (hESC)-based Assay for Ornithine (ORN):Cystine (CYSS) Ratio (AID 2283714)
In short: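 Undifferentiated H9 hESCs exposed 72 h, media and compound replaced every 24 h; final 24-h conditioned media deproteinized and analysed by UPLC-HRMS against C13 spike-ins. Value is the internal-standard-normalized ORN/CYSS ratio versus 0.1% DMSO.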

[12] = CEETOX_H295R_MTT_cell_viability: Viability Assessment in the CeeTox HT-H295R MTT Assay (AID 2283718; active = hit-call score of the fitted dose curve at least 0.9, where 1 is the maximum; inactive = score below 0.9)
In short: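 Human H295R adrenal cells, prestimulated 48 h with 10 uM forskolin, were exposed 48 h to chemicals in 0.1% DMSO. Viability was measured in the same wells by MTT (0.5 mg/ml, 4 h, 37 C), absorbance 570/650 nm, as percent of controls.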

[13] = ArunA_Migration_hNP: ArunA Biomedical's Oris Neuroprogenitor (hNP) Cell Migration Assay (AID 2283754)
In short: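 Human H9-derived hNP1 neuroprogenitors on Matrigel with LIF/bFGF, plated around seeding stoppers for 16 h at 37C; stoppers removed at start of 72 h chemical exposure. Calcein-AM staining, fluorescence 494/517 nm in detection zone; loss-of-signal vs DMSO; cytochalasin D control.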

[14] = ArunA_Migration_hNC: ArunA Biomedical's Oris Neural Crest (hNC) Cell Migration Assay (AID 2283755)
In short: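 Human H9-derived neural crest stem cells, 60,000/well on Matrigel, 16 h at 37C, then 72 h chemical exposure after seeding-stopper removal. Migration into detection zone read as calcein-AM fluorescence (ex494/em517), relative to DMSO.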

[15] = read-out: Broad substrate specificity ATP-binding cassette transporter ABCG2 (Homo sapiens) (UniProt Q9UNQ0); assay: CLD_ABCG2_48hr: CellzDirect (CLD) Gene Expression Assay for ABC Transporter (ABCG2) at 48 hours (AID 2283704)
In short: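 Primary human hepatocytes from two donors, dosed daily for 2 days, 0.2% DMSO vehicle, several concentrations. ABCG2 mRNA at 48 h by qNPA chemiluminescence, gain fitted versus DMSO; cytotoxicity flagged by morphology.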

[16] = read-out: glucuronosyltransferase (UGT1A1), UGT1A1 (gene 54658); assay: CLD_UGT1A1_48hr: CellzDirect (CLD) Gene Expression Assay for glucuronosyltransferase (UGT1A1) at 48 hours (AID 2283709);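 also: actives increase expression relative to DMSO so potency refers to induction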
In short: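 Human primary hepatocytes dosed daily for two days (0.2% DMSO vehicle), harvested at 48 h. UGT1A1 mRNA induction measured by quantitative nuclease protection assay with chemiluminescence; gain of signal versus DMSO; cytotoxicity flagged from morphology.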

[17] = ArunA_CellTiter_hNC: Viability Assessment in the ArunA Biomedical's Oris Neural Crest (hNC) Cell Migration Assay (AID 2283752)
In short: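 Cell titer was measured with the CellTiter Aqueous One reagent after 72 h of chemical dosing. Cells were H9-derived embryonic neural crest stem cells seeded on Matrigel, 60,000 per well, and given 16 h at 37C beforehand.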

[18] = ArunA_CellTiter_hNP: Viability Assessment in the ArunA Biomedical's Oris Neural Crest (hNC) Cell Migration Assay (AID 2283753)
In short: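 H9-derived hNP1 neuroprogenitors, 60,000/well on Matrigel, cultured 16 h, then 72 h chemical exposure in test medium. Cell titer via CellTiter Aqueous One; positive-direction fit vs DMSO.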

Measured: AC50

Cytochrome P450 2C19 (Homo sapiens), sequence (P33261 whole entry, looked up): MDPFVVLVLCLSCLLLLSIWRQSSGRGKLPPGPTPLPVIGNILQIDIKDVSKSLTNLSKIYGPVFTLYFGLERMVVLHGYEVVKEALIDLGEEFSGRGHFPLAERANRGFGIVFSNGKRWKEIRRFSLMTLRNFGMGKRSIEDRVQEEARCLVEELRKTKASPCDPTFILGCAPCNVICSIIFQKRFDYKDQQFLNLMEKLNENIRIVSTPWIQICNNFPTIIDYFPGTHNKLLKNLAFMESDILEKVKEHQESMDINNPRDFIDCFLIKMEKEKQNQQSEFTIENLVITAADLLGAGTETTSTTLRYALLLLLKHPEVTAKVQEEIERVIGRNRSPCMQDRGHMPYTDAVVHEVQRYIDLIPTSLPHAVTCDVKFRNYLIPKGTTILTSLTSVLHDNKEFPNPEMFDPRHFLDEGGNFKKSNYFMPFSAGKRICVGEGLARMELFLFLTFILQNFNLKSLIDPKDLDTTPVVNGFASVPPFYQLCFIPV
Broad substrate specificity ATP-binding cassette transporter ABCG2 (Homo sapiens), sequence (Q9UNQ0 whole entry, looked up): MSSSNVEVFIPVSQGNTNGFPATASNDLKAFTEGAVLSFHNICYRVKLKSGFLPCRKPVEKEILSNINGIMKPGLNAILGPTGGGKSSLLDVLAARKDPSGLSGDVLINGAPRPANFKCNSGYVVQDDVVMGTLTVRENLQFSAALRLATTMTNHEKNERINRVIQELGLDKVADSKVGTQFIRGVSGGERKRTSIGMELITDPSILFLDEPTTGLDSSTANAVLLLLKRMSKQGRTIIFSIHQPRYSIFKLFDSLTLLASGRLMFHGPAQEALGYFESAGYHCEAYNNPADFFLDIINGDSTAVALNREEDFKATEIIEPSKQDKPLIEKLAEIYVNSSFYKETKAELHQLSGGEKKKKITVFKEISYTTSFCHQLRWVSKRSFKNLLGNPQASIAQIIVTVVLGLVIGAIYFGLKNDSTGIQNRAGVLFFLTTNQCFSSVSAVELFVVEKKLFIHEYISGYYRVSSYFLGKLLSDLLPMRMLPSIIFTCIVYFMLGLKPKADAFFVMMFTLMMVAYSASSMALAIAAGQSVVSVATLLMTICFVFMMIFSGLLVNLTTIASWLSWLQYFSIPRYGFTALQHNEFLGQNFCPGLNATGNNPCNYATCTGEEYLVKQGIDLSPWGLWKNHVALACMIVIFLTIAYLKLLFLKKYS

C[N+]1(C)CCCCC1
active: [3] 0.0004 µM
inactive: [1] | [2] | [4] | [5] | [6] | [7] | [8] | [9]

C[Si](Cn1cncn1)(c1ccc(F)cc1)c1ccc(F)cc1
inactive: [4] | [7] | [12] | [13] | [14]
active: [1] 0.051 µM | [5] 1.89 µM | [10] 0.727 µM | [8] 30.2 µM | [11] 50.7 µM

CC1(C(=O)Nc2ccc(O)c(Cl)c2Cl)CCCCC1
inactive: [2] | [4] | [15] | [12]

CC(Oc1cccc(Cl)c1)C(=O)O (stereo unspecified)
inactive: [2] | [4] | [5] | [6] | [16]

CNc1cnn(-c2cccc(C(F)(F)F)c2)c(=O)c1Cl
active: [1] 3.19 µM | [5] 5.39 µM | [10] 5.37 µM
inactive: [16] | [7] | [8] | [11] | [12] | [9]

O=c1ccc(=O)[nH][nH]1
inactive: [4] | [6]

CCc1cccc(C)c1N(C(=O)CCl)C(C)COC (stereo unspecified)
active: [1] 0.969 µM
inactive: [5] | [16] | [7] | [12]

CC(COc1ccc(Oc2ccccc2)cc1)Oc1ccccn1 (stereo unspecified)
active: [1] 3.53 µM | [8] 0.0124 µM
inactive: [6] | [7] | [12]

CSc1nnc(C(C)(C)C)c(=O)n1N
inactive: [16] | [8] | [12]
active: [1] 20 µM | [5] 2.97 µM

CSc1nc(NC(C)C)nc(NC(C)C)n1
active: [1] 3.24 µM | [5] 1.64 µM | [8] 0.234 µM | [11] 0.237 µM
inactive: [16] | [7] | [12] | [9]

CCC(=O)Nc1ccc(Cl)c(Cl)c1
active: [1] 0.92 µM | [5] 4.67 µM | [10] 4.64 µM
inactive: [12] | [9]

CCc1cnc(C2=NC(C)(C(C)C)C(=O)N2)c(C(=O)O)c1 (stereo unspecified)
inactive: [2] | [4] | [5] | [6] | [7]

CC[C@H](C)[C@H]1O[C@]2(C=C[C@@H]1C)C[C@@H]1C[C@@H](C/C=C(\C)[C@@H](O[C@H]3C[C@H](OC)[C@@H](O[C@H]4C[C@H](OC)[C@@H](NC)[C@H](C)O4)[C@H](C)O3)[C@@H](C)/C=C/C=C3\CO[C@@H]4[C@H](O)C(C)=C[C@@H](C(=O)O1)[C@]34O)O2
active: [7] 2 µM
inactive: [4] | [6]

CNC(=O)ON=C(C)SC
inactive: [2] | [4] | [5] | [16] | [7] | [12]

CCC(=NOC/C=C/Cl)C1=C(O)CC(C2CCOCC2)CC1=O (stereo unspecified)
inactive: [1] | [5] | [6] | [8] | [9]

CC(C)[C@H](C(=O)O[C@H](C#N)c1cccc(Oc2ccccc2)c1)c1ccc(Cl)cc1
inactive: [7] | [12]
active: [1] 8.04 µM | [5] 20 µM | [8] 80.5 µM | [11] 74.2 µM

COP(=O)(OC)SCn1c(=O)oc2cc(Cl)cnc21
inactive: [4] | [5] | [16] | [7] | [9]

S=C1NCCN1
inactive: [2] | [4] | [6] | [16] | [8] | [9] | [17] | [18] | [13] | [14]

FC(F)C(F)(F)OCC(Cn1cncn1)c1ccc(Cl)cc1Cl (stereo unspecified)
active: [1] 0.321 µM | [5] 1.27 µM
inactive: [8] | [12]
